# Source: PubChem BioAssay
# Shown are actives, neighbours in structure and some others; about 11% of the full set was active somewhere.
# HPGD block – qHTS Assay for Inhibitors of HPGD (15-Hydroxyprostaglandin Dehydrogenase); 150,000 tested, 4.3% active; purified HPGD, NADH fluorescence kinetic, PGE2 substrate; AID 894, 2007; 15-hydroxyprostaglandin dehydrogenase [NAD(+)] (Homo sapiens), P15428; Potency, µM, without a hit: at the highest dose activity change, negative = inhibition, most hits filed as inhibitors; further: potency means the concentration at half of the fitted maximal effect
# Target sequence (P15428 whole entry, looked up): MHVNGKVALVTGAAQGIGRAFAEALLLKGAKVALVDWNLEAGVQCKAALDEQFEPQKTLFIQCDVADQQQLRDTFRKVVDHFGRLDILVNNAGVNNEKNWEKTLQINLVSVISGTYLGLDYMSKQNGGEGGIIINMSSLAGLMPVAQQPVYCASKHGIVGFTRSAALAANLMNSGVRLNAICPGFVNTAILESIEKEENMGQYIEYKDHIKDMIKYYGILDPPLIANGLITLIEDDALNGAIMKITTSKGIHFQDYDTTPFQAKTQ
#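 NADH formation kinetics: reaction with 30 uM PGE2 and 1 mM NAD+ (final), 20 nM enzyme, Tris-HCl pH 8 with Tween 20, after 15 min compound preincubation at room temperature. Fluorescence change, last versus first of five reads.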
# PNC assembly inh – High Content Assay for Compounds that inhibit the Assembly of the Perinucleolar Compartment. PC3M PTB-GFP, PNC prevalence imaging, 16 h; stronger effect = lower value. activity change (PNC), negative = inhibition, % at 10 µM. 140,000 tested, 3.1% active. AID 2417, 2010;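 active means readout at or below -70, meaning at least 70% loss of cells showing the perinucleolar compartment, a nuclear body marking cancer cells; inconclusive means readout between -30 and a set limit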;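 further: plate controls were DMSO wells for no effect and camptothecin positive control wells for full effect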
#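 Read-out is percentage of cells bearing a perinucleolar compartment, from automated 20x imaging of fixed, Hoechst-stained PC3M PTB-GFP cells. Cells were seeded 4 h, then exposed 16 h to compound (23 nl of library stock) in duplicate plates.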
# ALDH1A1 inh – qHTS Assay for Inhibitors of Aldehyde Dehydrogenase 1 (ALDH1A1); Potency, µM (titrated, usually from 75.3 µM), without a hit: top-dose activity, negative = inhibition, hits mostly inhibitors; Aldehyde dehydrogenase 1A1 (Homo sapiens), P00352; 220,000 tested, 7.3% active; Purified ALDH1A1, NADH fluorescence, propionaldehyde substrate;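 further: potency means the concentration at half of the fitted maximal effect; plate controls were no enzyme wells and a reference inhibitor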
# Target sequence (P00352 whole entry, looked up): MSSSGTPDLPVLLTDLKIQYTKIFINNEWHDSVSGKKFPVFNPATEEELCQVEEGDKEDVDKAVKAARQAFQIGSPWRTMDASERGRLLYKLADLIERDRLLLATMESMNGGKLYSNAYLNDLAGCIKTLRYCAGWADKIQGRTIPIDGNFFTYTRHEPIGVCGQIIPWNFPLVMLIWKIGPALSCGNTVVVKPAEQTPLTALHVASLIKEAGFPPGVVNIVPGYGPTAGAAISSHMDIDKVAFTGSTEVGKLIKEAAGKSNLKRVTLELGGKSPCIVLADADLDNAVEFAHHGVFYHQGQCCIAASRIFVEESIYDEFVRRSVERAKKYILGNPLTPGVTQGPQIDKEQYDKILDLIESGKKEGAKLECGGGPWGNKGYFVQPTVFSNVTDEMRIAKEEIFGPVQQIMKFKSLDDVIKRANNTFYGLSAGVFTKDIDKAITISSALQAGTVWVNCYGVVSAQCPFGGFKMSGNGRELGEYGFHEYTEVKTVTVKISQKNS
# IMPase Li inh – qHTS Assay for Identifying the Cell-Membrane Permeable IMPase Inhibitors: Potentiation with Lithium; Potency, µM (top dose mostly 59.4 µM), for the others: at the highest dose activity, negative = IMPase inhibition, most hits filed as inhibitors; CHO-M1 cells, IP1 TR-FRET (IP-One), carbachol + lithium; 210,000 tested, 0.35% active; AID 1457, 2008; active means well fitted inhibition curve with a large enough effect; inconclusive means small, poorly fitted or top-dose-only effect; inactive means no such curve, though single readings can be large or run the other way;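 further: IP1 builds up when IMPase is blocked and the TR-FRET signal falls; potency means the concentration at half of the fitted maximal effect; plate controls were basal vehicle for no effect and high inhibitor control for full effect; nearly all actives have a fitted effect of over 50% in size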
#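 Test compounds were applied to CHO-M1 cells previously cultured for 16–30 h at 2000 per well. A small lithium amount accompanied them; after 30 min at 37C, IP1 was quantified by TR-FRET.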
# IMPase inh – qHTS Assay for Identifying the Cell-Membrane Permeable IMPase Inhibitors. Inositol monophosphatase 1 (Rattus norvegicus), P97697. CHO-M1 cells, IP1 accumulation, HTRF TR-FRET ratio. inhibition (IP1 accumulation), % at 46.1 µM. 120,000 tested, under 10 active; active means well fitted curve in the direction sought with a large enough effect in the signal ratio, not every such curve was filed as active; inconclusive means small, poorly fitted or top-dose-only effect, or a change in a side signal; inactive means no such curve, though single readings can be large or run the other way; the % refers to the signal ratio;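 further: cells stimulated with carbachol in lithium chloride buffer; plate controls were DMSO basal wells for no effect and reference inhibitor wells for full effect; higher means more IMPase inhibition seen as more IP1 and lower FRET ratio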
#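 The IP-One HTRF competitive assay in carbachol-stimulated CHO-M1 cells quantifies cellular IP1. Compounds spanned up to 46 uM final, and activity is expressed as AC50 from concentration-response fits of the ratio and donor data.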
# Active calls of the source: *; ? = inconclusive; . = no result shown; [ ] = another dose, or the depositor's remark. Unless noted, the call rests on the fitted dose curve; in most records, active means well fitted inhibition curve with a large enough effect (not every such curve was filed as active); inconclusive means small, poorly fitted or top-dose-only effect, or another doubt; inactive means no such curve, though single readings can be large or run the other way. Unless noted, on the % scale 0 is the no-effect control and ±100 the full control effect.
SMILES,HPGD block,PNC assembly inh,ALDH1A1 inh,IMPase Li inh,IMPase inh
O=C(CN1CCN(c2ccc(O)cc2)CC1)NC(c1ccccc1)c1ccccc1,?,3,13µM*,2%,.
C=C[C@@H](C1=CC(=O)C(OC)=C(OC)C1=O)c1ccccc1,20µM*,.,-10%,46%,.
CCSC1=C(C#N)C(c2cccc(O)c2)CC(=O)N1 (configuration not stated),-13%,1,-3%,10%[38.3 µM],-5
COc1ccc(C(=O)NCC(=O)OCC(=O)NCc2cccs2)cc1,.,.,?,-3%,.
Cc1ccc(-c2nc3ccccc3s2)cc1NC(=S)NC(=O)c1ccccc1,-12%,23,10µM*,?,2
Cc1ccc(-c2csc(NC(=O)c3cccc(S(=O)(=O)N4CCN(C)CC4)c3)n2)cc1,-27%,7,2.5µM*,0%[38.3 µM],1
CC(=O)Nc1ccc(NC(=O)c2ccc(-n3c(C)ccc3C)cc2)cc1,25µM*,?,22µM*,13%,-1
CC12C=C(/C=C/c3ccc(F)cc3)C(C)(C1)C(c1ccc(F)cc1)CC2=O (configuration not stated),.,.,-1%[13.5 µM],.,.
Cc1ccc(N=Nc2c(C)[nH]n(C(N)=S)c2=O)cc1C,-19%,7,?,4%,.
Cc1occc1C(=O)NCCCCc1ccccc1,20µM*,?,18µM*,47%[38.3 µM],3
NCCSS(=O)(=O)CCN,?,.,?,-3%,.
Fc1ccccc1CN1CCCN(C(=S)Nc2cccc(Cl)c2)C1,.,.,?,-7%,.
Cc1ccccc1OCCCC(=O)Nc1ccccc1C(F)(F)F,-25%,63,11%,1%[38.3 µM],1
COc1ccc(C(c2nnnn2Cc2ccccc2)N2CCN(C(=O)c3ccco3)CC2)cc1 (configuration not stated),1%,9,28µM*,-2%[38.3 µM],4
Cn1c(=O)c2ncn(CC(=O)NC3CCCCCC3)c2n(C)c1=O,-10%,?,-11%,1%[38.3 µM],0
COc1ccc(-c2noc(CSc3nc(N)c(-c4ccccc4)c(=O)[nH]3)n2)cc1OC,16µM*,?,?,3%,14
COC(=O)C1=C(C(C)=O)C(c2ccc(C(=O)OC)cc2)n2nnnc2N1 (configuration not stated),-11%,?,-12%,15%[38.3 µM],-11
CC1CCCCN1c1nnc(NC(=O)c2cc(-c3ccc(Br)cc3)on2)s1 (configuration not stated),-9%,-23,?,31%[38.3 µM],-5
CCOC(=O)c1cc(NC(=O)Nc2ccc(OC)c(OC)c2)c(C)nc1C,-1%,-102*,-4%,4%[38.3 µM],-1
C[N+]1(C)C2CCC1CC(OC(=O)C(O)c1ccccc1)C2 (configuration not stated),-19%,.,3%,32%,.
Cc1ccc(NC(=O)CC2SC3=NCCN3C2=O)cc1 (configuration not stated),-13%,7,3.5µM*,3%,4
CC(=O)OC1CCC2(C)C(=CC=C3C2CCC2(C)C3CCC2C(C)/C=C/C(C)C(C)C)C1(C)C (configuration not stated),-10%,.,7%,7%,.
COc1ccccc1N1CCN(C(=O)CSc2nc3ccccc3[nH]2)CC1,-3%,?,10%,25%[38.3 µM],-3
Cn1c(C(=O)NCc2ccccc2)cc2oc3ccccc3c21,?,-106*,?,29%[38.3 µM],13
Cc1c(Br)c([N+](=O)[O-])nn1CC(=O)c1ccccc1,.,.,5%,-2%,.
SMILES,HPGD block,PNC assembly inh,ALDH1A1 inh,IMPase Li inh,IMPase inh
COc1ccc(C(=O)ON=C2CCN(c3ccc([N+](=O)[O-])cc3)CC2)cc1,-13%,9,4µM*,-10%[38.3 µM],-1
COc1ccc(CCNC(=O)COC(=O)Cn2cnc3ccccc32)cc1OC,.,.,?,-4%,.
COc1ccc(C(=O)NCCSCc2ccc(C)cc2)cc1,0%,-13,2.2µM*,-11%[38.3 µM],1
CCN(CC)c1ccc(C(=O)NN)cc1,.,.,?,-1%,.
CC(=O)N1C(=O)C2(C(C#N)=C(N)Oc3cc(C)oc(=O)c32)c2ccccc21 (configuration not stated),2%,-115*,5%,20%[38.3 µM],15
CCSc1nc2nn(-c3ccccc3)c(=O)c-2c2n1CCCCC2,-18%,-6,2.5µM*,51%[38.3 µM],-3
COc1ccccc1CNc1nc(-c2ccccc2OC)nc2ccccc12,.,.,8%,9%,.
COc1cc2c(cc1OC)C(C1C(=O)CC(C)(C)CC1=O)N(C(=O)CCl)CC2 (configuration not stated),-11%,-80*,?,0%,.
O=c1c(-c2ccc(Cl)cc2)nc2cncnc2n1Cc1ccccc1Cl,-11%,.,-16%,11%,.
Cc1ccc(OCC(=O)N2CCN(c3ccc([N+](=O)[O-])c(N4CCOCC4)c3)CC2)cc1,-7%,14,-15%,18%[38.3 µM],4
CCCCNc1nc(C)nc2c1nc(-c1ccccc1)n2CCCN(CC)CC,?,.,?,3%,.
N#Cc1cc2c(nc1SC1CC(=O)N(c3ccccc3)C1=O)CCC2 (configuration not stated),0%,?,-14%,-4%,.
Cc1ccc2nc(C)cc(C(=O)Nc3nccs3)c2c1,.,.,?,0%,.
CC(C)c1nnc(NC(=O)c2cccc(NC(=O)C(F)(F)F)c2)s1,.,.,22µM*,-6%,.
CCOc1cc(C(=O)Nc2ccncc2)cc(OCC)c1OCC,.,.,-4%,16%,.
COc1ccccc1CNc1ccc([N+](=O)[O-])cc1C,.,.,?,26%,.
O=C(CN(Cc1ccccc1)S(=O)(=O)c1ccccc1)N/N=C/c1ccccc1[N+](=O)[O-],-1%,7,11µM*,16%[38.3 µM],5
COc1cc(C)nc(N2CCCC(C(=O)Nc3ccccc3Br)C2)n1 (configuration not stated),.,.,9%,13%,.
COc1ccc(C2=NN(C(C#N)c3ccc(OC)c(OC)c3)C(c3ccccc3)C2)cc1 (configuration not stated),-29%,7,18µM*,18%[38.3 µM],3
COc1ccc(Cc2nn3c(-c4ccccc4Br)nnc3s2)cc1,?,?,?,23%[38.3 µM],3
CCOc1ccc(Cn2c(O)cc(=O)[nH]c2=O)cc1,-12%,1,18µM*,4%,.
COc1ccc2nc(SCC(=O)Nc3ccc(S(=O)(=O)Nc4onc(C)c4C)cc3)[nH]c2c1,18µM*,-16,?,3%,0
COc1ccc(N=C2S/C(=C\c3ccc(N4CCOCC4)o3)C(=O)N2CCc2c[nH]c3ccccc23)cc1,?,?,8.9µM*,28%[38.3 µM],12
COc1ccccc1-n1c(SCC(=O)NC(C)(C)C)nnc1-c1ccco1,16µM*,-25,-5%,4%,?
